Measured values from PubChem BioAssay AID602144 (Vanderbilt Specialized Chemistry Center, 2011).
Unmarked numbers belong to inactive results. Active and inactive are the calls of the source. Cut-off read from the data, not from the text of the source: active = remaining activity below about 50%; inactive = the rest.

The compounds below were run against Phospholipase D1 (Homo sapiens) (UniProt Q13393) (assay: cellular phospholipase D1 activity inhibition – Calu-1 cells, single concentration (AID 602144;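 note: tested at 200 nM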)). Conditions: cellular PLD1 activity, hits give low values.
Phospholipase D1 (Homo sapiens), sequence (Q13393 whole entry, looked up): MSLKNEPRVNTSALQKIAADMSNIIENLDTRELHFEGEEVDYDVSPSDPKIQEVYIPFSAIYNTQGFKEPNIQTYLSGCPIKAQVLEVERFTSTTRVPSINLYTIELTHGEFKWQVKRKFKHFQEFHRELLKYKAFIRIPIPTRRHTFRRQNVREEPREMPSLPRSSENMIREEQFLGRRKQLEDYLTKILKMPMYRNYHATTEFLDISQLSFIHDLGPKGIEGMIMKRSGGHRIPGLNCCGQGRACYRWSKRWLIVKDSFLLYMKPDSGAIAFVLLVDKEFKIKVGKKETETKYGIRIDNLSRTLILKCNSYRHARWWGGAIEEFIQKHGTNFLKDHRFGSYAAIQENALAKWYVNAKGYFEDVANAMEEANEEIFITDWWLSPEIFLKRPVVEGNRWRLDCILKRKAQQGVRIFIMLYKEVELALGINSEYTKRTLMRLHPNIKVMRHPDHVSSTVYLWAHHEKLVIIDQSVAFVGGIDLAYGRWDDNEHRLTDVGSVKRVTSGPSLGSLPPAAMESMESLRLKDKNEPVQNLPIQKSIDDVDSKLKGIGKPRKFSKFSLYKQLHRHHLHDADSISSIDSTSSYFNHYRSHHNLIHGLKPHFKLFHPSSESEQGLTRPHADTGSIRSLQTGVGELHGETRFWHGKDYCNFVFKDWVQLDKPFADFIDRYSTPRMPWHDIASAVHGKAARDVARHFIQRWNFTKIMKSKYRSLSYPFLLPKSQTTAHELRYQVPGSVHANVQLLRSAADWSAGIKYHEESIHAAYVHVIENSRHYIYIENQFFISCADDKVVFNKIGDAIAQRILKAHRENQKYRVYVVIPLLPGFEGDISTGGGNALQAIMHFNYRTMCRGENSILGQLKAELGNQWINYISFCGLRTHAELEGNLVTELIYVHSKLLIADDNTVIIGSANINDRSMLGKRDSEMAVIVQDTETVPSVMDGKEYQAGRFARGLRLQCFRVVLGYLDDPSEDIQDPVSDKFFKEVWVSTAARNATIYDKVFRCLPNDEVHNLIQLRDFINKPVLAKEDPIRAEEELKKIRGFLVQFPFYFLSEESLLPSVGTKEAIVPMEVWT
Phospholipase D1 (Homo sapiens), sequence (Q13393 whole entry, looked up): as above
With `O=C(NCCN1CCC(n2c(=O)[nH]c3ccccc32)CC1)c1ccc2ccc3c4c2c1CC=C4CC=C3` the remaining activity was 95.6%. `Cc1ccc(C(=O)NCCN2CCC(n3c(=O)[nH]c4cc(Br)ccc43)CC2)cc1` was tested, and the remaining activity was 3.74% (active). For `O=C(NCCN1CCN(c2ccccn2)CC1)c1ccc(F)cc1`, the remaining activity was 126%. With `O=C(NCCN1CCC(n2c(=O)[nH]c3ccccc32)CC1)c1cnccn1` the remaining activity was 76.7%. `O=C(NCCN1CCC(n2c(=O)[nH]c3ccccc32)CC1)C1C=Cc2ccccc2C1` (stereo not drawn) was tested, and the remaining activity was 33% (active). With `C[C@@H](CN1CCC2(C=Cc3ccccc32)CC1)NC(=O)c1ccc2ccccc2c1` the remaining activity was 102%. With `Cc1ccc(C(=O)N[C@@H](C)CN2CCC(n3c(=O)[nH]c4cc(Br)ccc43)CC2)cc1` the remaining activity was 13% (active). With `Nc1ccc(C(=O)NCCN2CCC(n3c(=O)[nH]c4ccccc43)CC2)c(F)c1` the remaining activity was 68.5%. `O=C(NCCN1CCN(c2ncccn2)CC1)c1ccc(F)cc1` gave a remaining activity of 76.5%. Work on `O=c1[nH]c2ccccc2n1C1CCN(CCNS(=O)(=O)c2cc(Cl)ccc2Cl)CC1` yielded a remaining activity of 104%. For `C[C@H](CN1CCC2(CC1)CNCc1ccccc12)NC(=O)c1cnc2ccccc2c1`, the remaining activity was 69%. In the case of `O=C(NCCN1CC=C(n2nnc3cc(C(F)(F)F)ccc32)CC1)c1cnc2ccccc2c1`, the remaining activity is reported as 44.5% (active). `O=C(c1ccc(Cl)cc1)N(CCN1CCC(n2c(=O)[nH]c3ccccc32)CC1)C(=O)c1ccc(Cl)cc1` was tested, and the remaining activity was 63.9%.
